# Data from the supplement of paper PMC8728848.
# Many of the other results were omitted from the sample, so the strongest signals are more common in it than they were.
# Key:
# Test in all cases: glycan array binding signal (z-score within array); higher = stronger binding
# Settings in all cases: glycan notation: IUPAC condensed, linker removed
# [1] = target: Fuc(a1-2)Gal(b1-3)GalNAc(a1-3)[Fuc(a1-2)]Gal(b1-4)Glc
# Method in brief: (§1)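 The binding signal is a Z-score computed within each array. Data were drawn from 3228 arrays in the Consortium for Functional Glycomics database, restricted to those with a known protein sequence. Scores were averaged over arrays of the same protein sequence at different concentrations or buffers, and over linkers, and negative values can be taken as non-binding.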
# [2] = target: Fuc(a1-2)Gal(b1-3)GalNAc(a1-3)[Fuc(a1-2)]Gal(b1-4)GlcNAc
# Method in brief: as §1
# [3] = target: Fuc(a1-2)Gal(b1-4)[Fuc(a1-3)]GlcNAc(b1-2)Man(a1-3)[Fuc(a1-2)Gal(b1-4)[Fuc(a1-3)]GlcNAc(b1-2)Man(a1-6)]Man(b1-4)GlcNAc(b1-4)GlcNAc
# Method in brief: as §1
# [4] = target: Fuc(a1-2)Gal6S(b1-4)GlcNAc
# Method in brief: as §1
# Fuc(a1-2)[Gal(a1-3)]Gal = target: Fuc(a1-2)[Gal(a1-3)]Gal
# Method in brief: as §1
# [5] = target: Fuc(a1-2)[GalNAc(a1-3)]Gal(b1-3)GalNAc(a1-3)[Fuc(a1-2)]Gal(b1-4)GlcNAc
# Method in brief: as §1
# [6] = target: Fuc(a1-2)[GalNAc(a1-3)]Gal(b1-3)GlcNAc
# Method in brief: as §1
# [7] = target: Fuc(a1-2)[GalNAc(a1-3)]Gal(b1-4)GlcNAc(b1-2)Man(a1-3)[Fuc(a1-2)[GalNAc(a1-3)]Gal(b1-4)GlcNAc(b1-2)Man(a1-6)]Man(b1-4)GlcNAc(b1-4)GlcNAc
# Method in brief: as §1
# [8] = target: Fuc(a1-2)[GalNAc(a1-3)]Gal(b1-4)GlcNAc(b1-3)Gal(b1-4)GlcNAc
# Method in brief: as §1
# [9] = target: Fuc(a1-2)[GalNAc(a1-3)]Gal(b1-4)GlcNAc(b1-3)Gal(b1-4)GlcNAc(b1-3)Gal(b1-4)GlcNAc
# Method in brief: as §1
# [10] = target: Fuc(a1-2)[GalNAc(a1-4)]Gal(b1-4)GlcNAc
# Method in brief: as §1
# Gal(a1-2)Gal = target: Gal(a1-2)Gal
# Method in brief: as §1
# [11] = target: Gal(a1-3)Gal(b1-4)GlcNAc(b1-3)GalNAc
# Method in brief: as §1
# [12] = target: Gal(b1-3)GalNAc(a1-3)[Fuc(a1-2)]Gal(b1-4)Glc
# Method in brief: as §1
# [13] = target: Gal(b1-3)GalNAc(b1-4)[Neu5Ac(a2-3)]Gal(b1-4)Glc
# Method in brief: as §1
# [14] = target: Gal(b1-3)GlcNAc(a1-6)Gal(b1-4)GlcNAc
# Method in brief: as §1
# [15] = target: Gal(b1-3)GlcNAc(b1-3)Gal(b1-3)GlcNAc
# Method in brief: as §1
# [16] = target: Gal(b1-3)GlcNAc(b1-3)Gal(b1-4)GlcNAc
# Method in brief: as §1
# [17] = target: Gal(b1-4)GlcNAc(b1-2)Man(a1-6)[GlcNAc(b1-2)Man(a1-3)]Man(b1-4)GlcNAc(b1-4)GlcNAc
# Method in brief: as §1
# [18] = target: Gal3S(b1-4)[Fuc(a1-3)]Glc6S
# Method in brief: as §1
# GalNAc(a1-3)GalNAc = target: GalNAc(a1-3)GalNAc
# Method in brief: as §1
# [19] = target: GalNAc(a1-3)GalNAc(a1-3)Gal(a1-4)Gal(b1-4)GlcNAc
# Method in brief: as §1
# Glc(a1-4)Glc = target: Glc(a1-4)Glc
# Method in brief: as §1
# [20] = target: GlcNAc(b1-2)Gal(b1-3)GalNAc
# Method in brief: as §1
# [21] = target: GlcNAc(b1-2)Man(a1-3)[GlcNAc(b1-2)Man(a1-6)]Man(b1-4)GlcNAc(b1-4)GlcNAc
# Method in brief: as §1
# [22] = target: GlcNAc(b1-3)Gal(b1-4)GlcNAc
# Method in brief: as §1
# [23] = target: GlcNAc(b1-4)Gal(b1-4)GlcNAc
# Method in brief: as §1
# Kdn(a2-3)Gal(b1-3)GalNAc = target: Kdn(a2-3)Gal(b1-3)GalNAc
# Method in brief: as §1
# Kdn(a2-3)Gal(b1-4)GlcNAc = target: Kdn(a2-3)Gal(b1-4)GlcNAc
# Method in brief: as §1
# [24] = target: Man(a1-2)Man(a1-6)[Man(a1-3)]Man(a1-6)[Man(a1-2)Man(a1-2)Man(a1-3)]Man(b1-4)GlcNAc(b1-4)GlcNAc
# Method in brief: as §1
binder,measurement,setting,value
"Flo10 (Saccharomyces cerevisiae), P36170 (protein) MPVAARYIFLTGLFLLSVANVALGTTEACLPAGEKKNGMTINFYQYSLKDSSTYSNPSYMAYGYADAEKLGSVSGQTKLSIDYSIPCNGASDTCACSDDDATEYSASQVVPVKRGVKLCSDNTTLSSKTEKRENDDCDQGAAYWSSDLFGFYTTPTNVTVEMTGYFLPPKTGTYTFGFATVDDSAILSVGGNVAFECCKQEQPPITSTDFTINGIKPWNADAPTDIKGSTYMYAGYYYPIKIVYSNAVSWGTLPVSVVLPDGTEVNDDFEGYVFSFDDNATQAHCSVPNPAEHARTCVSSATSSWSSSEVCTECTETESTSYVTPYVTSSSWSSSEVCTECTETESTSTSTPYVTSSSSSSSEVCTECTETESTSYVTPYVSSSTAAANYTSSFSSSSEVCTECTETESTSTSTPYVTSSSWSSSEVCTECTETESTSYVTPYVSSSTAAANYTSSFSSSSEVCTECTETESTSTSTPYVTSSSSSSSEVCTECTETESTSYVTPYVSSSTAAANYTSSFSSSSEVCTECTETESTSTSTPYVTSSSWSSSEVCTECTETESTSYVTPYVSSSTAAANYTSSFSSSSEVCTECTETESTSTSTPYATSSTGTATSFTASTSNTMTSLVQTDTTVSFSLSSTVSEHTNAPTSSVESNASTFISSNKGSVKSYVTSSIHSITPMYPSNQTVTSSSVVSTPITSESSESSASVTILPSTITSEFKPSTMKTKVVSISSSPTNLITSYDTTSKDSTVGSSTSSVSLISSISLPSSYSASSEQIFHSSIVSSNGQALTSFSSTKVSSSESSESHRTSPTTSSESGIKSSGVEIESTSTSSFSFHETSTASTSVQISSQFVTPSSPISTVAPRSTGLNSQTESTNSSKETMSSENSASVMPSSSATSPKTGKVTSDETSSGFSRDRTTVYRMTSETPSTNEQTTLITVSSCESNSCSNTVSSAVVSTATTTINGITTEYTTWCPLSATELTTVSKLESEEKTTLITVTSCESGVCSETASPAIVSTATATVNDVVTVYSTWSPQATNKLAVSSDIENSASKASFVSEAAETKSISRNNNFVPTSGTTSIETHTTTTSNASENSDNVSASEAVSSKSVTNPVLISVSQQPRGTPASSMIGSSTASLEMSSYLGIANHLLTNSGISIFIASLLLAIV",glycan array binding signal (z-score),[1],-0.704
same,glycan array binding signal (z-score),[2],0.044
same,glycan array binding signal (z-score),[3],-0.165
same,glycan array binding signal (z-score),[4],0.331
same,glycan array binding signal (z-score),Fuc(a1-2)[Gal(a1-3)]Gal,-0.579
same,glycan array binding signal (z-score),[5],1.12
same,glycan array binding signal (z-score),[6],-0.144
same,glycan array binding signal (z-score),[7],3.27
same,glycan array binding signal (z-score),[8],4.78
same,glycan array binding signal (z-score),[9],5.34
same,glycan array binding signal (z-score),[10],-0.76
same,glycan array binding signal (z-score),Gal(a1-2)Gal,3.67
same,glycan array binding signal (z-score),[11],-0.351
same,glycan array binding signal (z-score),[12],3.64
same,glycan array binding signal (z-score),[13],0.092
same,glycan array binding signal (z-score),[14],0.52
same,glycan array binding signal (z-score),[15],3.58
same,glycan array binding signal (z-score),[16],0.23
same,glycan array binding signal (z-score),[17],0.034
same,glycan array binding signal (z-score),[18],-0.042
same,glycan array binding signal (z-score),GalNAc(a1-3)GalNAc,0.641
same,glycan array binding signal (z-score),[19],1.74
same,glycan array binding signal (z-score),Glc(a1-4)Glc,-0.77
same,glycan array binding signal (z-score),[20],-0.768
same,glycan array binding signal (z-score),[21],-0.394
same,glycan array binding signal (z-score),[22],-0.536
same,glycan array binding signal (z-score),[23],-0.716
same,glycan array binding signal (z-score),Kdn(a2-3)Gal(b1-3)GalNAc,0.113
same,glycan array binding signal (z-score),Kdn(a2-3)Gal(b1-4)GlcNAc,-0.202
same,glycan array binding signal (z-score),[24],-0.712
